According to the supplement of paper PMC10849652:
Of roughly 7,900 targets only a part is listed; those with a hit were picked by preference. About 0.6% of all pairs of compound and target were hits.

Each target was assayed with C[C@@H]1COCCN1C2=NC(=NC(=C2)C3(CC3)S(=O)(=O)C)C4=C5C=CNC5=CC=C4 (assay: log2 fold change, soluble protein after heating vs DMSO (PISA); higher = thermal stabilisation; K562 cells, 10 uM, 30 min; active = over 0.2 and 3.5 SD of the protein, either way, in both replicates (recomputed)).
Method in brief: (§1)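 Quantification of soluble protein used TMTpro 16plex LC-MS/MS, with channel sums equalised. Samples were the supernatant after 21,000xg for 90 min of pooled aliquots from K562 cells (2×10^6 cells/mL) treated with 10 μM compound for 30 min, heated for 3 min over 48°C-58°C, and extracted in PBS with 0.5% NP-40 at 4°C. Values, from duplicates, describe thermal stability against control samples on a log2 fold-change scale.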

Chain of UniProt Q6EEV4 (Q6EEV4 whole entry, looked up): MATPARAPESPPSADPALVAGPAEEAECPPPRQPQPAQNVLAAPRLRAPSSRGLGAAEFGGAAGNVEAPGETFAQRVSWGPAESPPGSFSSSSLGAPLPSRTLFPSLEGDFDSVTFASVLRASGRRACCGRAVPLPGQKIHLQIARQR
Chain of UniProt O00233 (O00233 whole entry, looked up): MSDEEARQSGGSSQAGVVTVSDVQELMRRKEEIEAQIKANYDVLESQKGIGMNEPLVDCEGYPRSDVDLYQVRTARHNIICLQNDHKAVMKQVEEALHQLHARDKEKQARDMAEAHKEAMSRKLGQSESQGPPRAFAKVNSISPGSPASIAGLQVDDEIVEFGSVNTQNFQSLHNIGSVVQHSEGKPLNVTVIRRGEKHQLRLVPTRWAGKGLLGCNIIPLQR
Chain of UniProt P27986 (P27986 whole entry, looked up): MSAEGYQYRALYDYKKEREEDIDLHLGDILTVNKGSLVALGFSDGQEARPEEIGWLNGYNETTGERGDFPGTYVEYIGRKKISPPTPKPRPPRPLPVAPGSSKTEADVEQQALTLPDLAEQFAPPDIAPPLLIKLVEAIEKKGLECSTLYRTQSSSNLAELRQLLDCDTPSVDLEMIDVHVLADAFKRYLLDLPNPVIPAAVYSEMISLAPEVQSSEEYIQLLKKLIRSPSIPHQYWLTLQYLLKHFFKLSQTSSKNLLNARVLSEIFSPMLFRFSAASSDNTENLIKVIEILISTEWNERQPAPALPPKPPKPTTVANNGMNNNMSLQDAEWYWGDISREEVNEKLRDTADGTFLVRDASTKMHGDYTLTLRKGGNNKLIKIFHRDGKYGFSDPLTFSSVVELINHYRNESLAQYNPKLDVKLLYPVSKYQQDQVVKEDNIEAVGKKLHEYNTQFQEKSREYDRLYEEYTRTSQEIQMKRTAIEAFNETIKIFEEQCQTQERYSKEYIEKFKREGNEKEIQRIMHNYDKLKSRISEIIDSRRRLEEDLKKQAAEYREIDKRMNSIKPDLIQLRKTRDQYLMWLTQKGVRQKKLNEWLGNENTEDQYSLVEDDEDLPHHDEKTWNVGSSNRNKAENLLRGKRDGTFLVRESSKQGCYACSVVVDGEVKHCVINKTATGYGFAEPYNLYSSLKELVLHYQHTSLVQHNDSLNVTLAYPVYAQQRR
Chain of UniProt Q8N165 (Q8N165 whole entry, looked up): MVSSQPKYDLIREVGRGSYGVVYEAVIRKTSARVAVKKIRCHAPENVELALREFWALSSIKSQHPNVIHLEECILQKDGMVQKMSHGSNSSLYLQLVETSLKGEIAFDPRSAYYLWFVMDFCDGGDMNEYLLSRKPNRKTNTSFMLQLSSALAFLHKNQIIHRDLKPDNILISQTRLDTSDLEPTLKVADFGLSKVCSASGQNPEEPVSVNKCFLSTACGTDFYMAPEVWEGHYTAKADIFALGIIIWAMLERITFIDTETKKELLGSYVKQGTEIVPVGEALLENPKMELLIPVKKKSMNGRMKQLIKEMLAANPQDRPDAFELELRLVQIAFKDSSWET
Chain of UniProt Q15111 (Q15111 whole entry, looked up): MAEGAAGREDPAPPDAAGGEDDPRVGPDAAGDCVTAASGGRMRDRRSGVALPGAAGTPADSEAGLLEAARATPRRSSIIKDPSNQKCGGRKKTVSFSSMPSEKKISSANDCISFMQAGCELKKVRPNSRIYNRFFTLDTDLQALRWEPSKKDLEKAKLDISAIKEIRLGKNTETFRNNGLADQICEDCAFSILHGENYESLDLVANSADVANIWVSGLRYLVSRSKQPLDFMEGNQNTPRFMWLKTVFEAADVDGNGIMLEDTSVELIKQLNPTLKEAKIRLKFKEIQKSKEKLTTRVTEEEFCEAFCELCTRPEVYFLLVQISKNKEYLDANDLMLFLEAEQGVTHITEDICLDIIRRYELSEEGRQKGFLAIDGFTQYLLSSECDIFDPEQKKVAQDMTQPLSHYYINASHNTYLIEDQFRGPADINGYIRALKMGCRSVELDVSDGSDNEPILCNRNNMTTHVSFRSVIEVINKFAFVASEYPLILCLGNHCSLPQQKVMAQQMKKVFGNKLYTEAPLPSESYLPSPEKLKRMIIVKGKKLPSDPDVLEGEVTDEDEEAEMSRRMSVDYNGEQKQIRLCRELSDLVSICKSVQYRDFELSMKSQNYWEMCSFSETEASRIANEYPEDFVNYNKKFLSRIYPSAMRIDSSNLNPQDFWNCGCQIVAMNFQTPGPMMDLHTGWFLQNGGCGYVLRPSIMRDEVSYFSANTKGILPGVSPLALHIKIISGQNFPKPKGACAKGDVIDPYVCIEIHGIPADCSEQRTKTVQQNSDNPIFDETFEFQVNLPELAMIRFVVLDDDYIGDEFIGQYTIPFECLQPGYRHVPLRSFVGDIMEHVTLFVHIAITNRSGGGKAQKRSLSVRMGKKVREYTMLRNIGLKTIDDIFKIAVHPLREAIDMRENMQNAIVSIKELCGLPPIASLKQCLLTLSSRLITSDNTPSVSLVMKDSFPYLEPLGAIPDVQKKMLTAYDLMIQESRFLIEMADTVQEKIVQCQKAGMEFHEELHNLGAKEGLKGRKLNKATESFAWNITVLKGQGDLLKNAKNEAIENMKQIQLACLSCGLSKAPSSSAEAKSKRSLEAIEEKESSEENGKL
Chain of UniProt Q96AD5 (Q96AD5 whole entry, looked up): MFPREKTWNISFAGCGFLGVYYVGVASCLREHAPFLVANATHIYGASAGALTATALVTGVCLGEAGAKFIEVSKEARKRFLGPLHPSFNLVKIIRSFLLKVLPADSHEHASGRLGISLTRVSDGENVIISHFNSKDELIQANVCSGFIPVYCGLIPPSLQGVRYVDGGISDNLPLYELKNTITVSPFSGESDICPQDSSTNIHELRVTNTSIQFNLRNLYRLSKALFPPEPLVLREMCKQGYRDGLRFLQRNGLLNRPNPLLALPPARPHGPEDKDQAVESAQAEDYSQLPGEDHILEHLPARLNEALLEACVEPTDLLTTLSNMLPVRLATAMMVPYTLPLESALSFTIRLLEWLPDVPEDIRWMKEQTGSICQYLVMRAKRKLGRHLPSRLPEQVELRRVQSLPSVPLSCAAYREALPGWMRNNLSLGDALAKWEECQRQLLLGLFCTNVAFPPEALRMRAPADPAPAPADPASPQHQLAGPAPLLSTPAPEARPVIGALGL
Chain of UniProt O00408 (O00408 whole entry, looked up): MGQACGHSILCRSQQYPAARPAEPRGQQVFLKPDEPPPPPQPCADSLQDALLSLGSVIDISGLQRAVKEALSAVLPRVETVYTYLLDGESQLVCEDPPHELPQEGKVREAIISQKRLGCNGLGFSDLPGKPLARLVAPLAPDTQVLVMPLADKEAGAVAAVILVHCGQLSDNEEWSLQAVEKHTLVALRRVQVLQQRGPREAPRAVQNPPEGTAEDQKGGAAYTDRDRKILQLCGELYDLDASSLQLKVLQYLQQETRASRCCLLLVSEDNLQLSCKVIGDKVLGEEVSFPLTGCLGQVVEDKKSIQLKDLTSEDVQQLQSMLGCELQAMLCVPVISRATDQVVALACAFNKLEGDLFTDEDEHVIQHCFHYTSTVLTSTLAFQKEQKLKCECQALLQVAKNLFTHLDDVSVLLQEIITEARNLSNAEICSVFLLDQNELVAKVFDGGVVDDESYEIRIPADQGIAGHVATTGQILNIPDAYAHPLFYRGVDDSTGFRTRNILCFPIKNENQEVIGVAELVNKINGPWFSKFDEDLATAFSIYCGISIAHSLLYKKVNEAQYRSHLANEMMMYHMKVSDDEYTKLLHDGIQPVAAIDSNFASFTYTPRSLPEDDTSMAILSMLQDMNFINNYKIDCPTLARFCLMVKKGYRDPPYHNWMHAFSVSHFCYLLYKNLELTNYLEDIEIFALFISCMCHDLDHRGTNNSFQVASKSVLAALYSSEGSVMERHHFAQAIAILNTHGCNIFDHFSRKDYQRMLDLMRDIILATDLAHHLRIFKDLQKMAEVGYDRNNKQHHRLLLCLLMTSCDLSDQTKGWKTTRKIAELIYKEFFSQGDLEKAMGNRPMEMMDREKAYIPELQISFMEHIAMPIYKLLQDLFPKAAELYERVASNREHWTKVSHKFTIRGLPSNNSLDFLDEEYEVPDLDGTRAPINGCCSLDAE
Chain of UniProt O00329 (O00329 whole entry, looked up): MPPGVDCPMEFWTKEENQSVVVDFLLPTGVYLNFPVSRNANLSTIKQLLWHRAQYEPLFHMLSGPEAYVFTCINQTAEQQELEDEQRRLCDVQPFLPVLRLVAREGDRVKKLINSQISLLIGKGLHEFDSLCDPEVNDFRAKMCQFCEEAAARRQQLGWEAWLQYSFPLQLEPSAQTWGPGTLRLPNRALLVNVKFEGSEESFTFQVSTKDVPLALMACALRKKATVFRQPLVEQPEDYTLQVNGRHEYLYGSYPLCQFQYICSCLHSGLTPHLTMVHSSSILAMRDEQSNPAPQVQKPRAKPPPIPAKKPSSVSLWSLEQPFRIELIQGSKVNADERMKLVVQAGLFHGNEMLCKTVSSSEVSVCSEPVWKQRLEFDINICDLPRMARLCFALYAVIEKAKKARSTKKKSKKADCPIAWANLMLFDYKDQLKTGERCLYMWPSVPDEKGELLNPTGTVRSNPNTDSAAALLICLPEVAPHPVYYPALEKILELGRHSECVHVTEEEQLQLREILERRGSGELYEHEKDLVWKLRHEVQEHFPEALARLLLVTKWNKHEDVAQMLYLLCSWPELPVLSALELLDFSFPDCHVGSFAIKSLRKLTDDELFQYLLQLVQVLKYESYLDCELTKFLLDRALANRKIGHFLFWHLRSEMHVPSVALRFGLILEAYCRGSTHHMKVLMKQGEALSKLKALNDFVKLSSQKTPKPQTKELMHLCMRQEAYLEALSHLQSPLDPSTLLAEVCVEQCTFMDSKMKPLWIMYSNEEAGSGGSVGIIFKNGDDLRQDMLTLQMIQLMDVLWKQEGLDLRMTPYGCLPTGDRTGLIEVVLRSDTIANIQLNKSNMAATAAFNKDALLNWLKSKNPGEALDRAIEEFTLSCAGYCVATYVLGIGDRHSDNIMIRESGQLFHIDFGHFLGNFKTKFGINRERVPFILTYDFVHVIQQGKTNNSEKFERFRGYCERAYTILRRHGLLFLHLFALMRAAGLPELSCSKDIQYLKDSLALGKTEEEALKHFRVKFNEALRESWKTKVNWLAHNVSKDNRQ

log2 fold change, inactive:
PELP1 (UniProt Q8IZL8) -0.107, PDE2A (UniProt O00408) 0.223, PSMD1 (UniProt Q99460) -0.075, POLR2M (UniProt Q6EEV4) 0.16, POGLUT1 (UniProt Q8NBL1) 0, PTP4A2 (UniProt Q12974) 0.026, PNN (UniProt Q9H307) 0.022, PRPF40A (UniProt O75400) 0.105, PIKFYVE (UniProt Q9Y2I7) 0.096, PCYT1A (UniProt P49585) 0.092, PHC3 isoform 7 (UniProt Q8NDX5) 0.317, PSMB9 (UniProt P28065) 0.075, PRPF4B (UniProt Q13523) -0.025, PNPLA2 (UniProt Q96AD5) 0.094, PARP1 (UniProt P09874) 0.007, PDIK1L (UniProt Q8N165) -0.003, PTPN23 (UniProt Q9H3S7) 0.018, PPP1R14A (UniProt Q96A00) 0.005, PIK3R1 (UniProt P27986) 0.002, PKM isoform 2 (UniProt P14618) -0.154, PSMC4 (UniProt P43686) -0.056, PHAX (UniProt Q9H814) -0.036, POLR2K (UniProt P53803) 0.074, PLSCR1 (UniProt O15162) 0.101, PSMD9 (UniProt O00233) 0.022, PIK3CD (UniProt O00329) 0.034, PTGES3 (UniProt Q15185) 0.068, POLR2C (UniProt P19387) -0.062, PHKG2 (UniProt P15735) -0.097, QRICH1 (UniProt Q2TAL8) 0.07, PSMD3 (UniProt O43242) -0.003, PKN2 (UniProt Q16513) 0.067, PRKAB2 (UniProt O43741) 0.021, PLCL1 (UniProt Q15111) 0.074, PCBP1 (UniProt Q15365) 0.094, PRMT8 (UniProt Q9NR22) -0.043

These targets were tested with C[C@H](C1=CC=C(C=C1)C(=O)NC2=C3C=CNC3=NC=C2)N in the same assay as above.
Method in brief: as §1

log2 fold change, inactive:
PELP1 (UniProt Q8IZL8) -0.024, PDE2A (UniProt O00408) -0.108, PSMD1 (UniProt Q99460) 0.047, POLR2M (UniProt Q6EEV4) -0.078, POGLUT1 (UniProt Q8NBL1) 0.241, PTP4A2 (UniProt Q12974) -0.01, PNN (UniProt Q9H307) -0.05, PRPF40A (UniProt O75400) -0.061, PIKFYVE (UniProt Q9Y2I7) 0.073, PCYT1A (UniProt P49585) -0.097, PHC3 isoform 7 (UniProt Q8NDX5) 0.073, PSMB9 (UniProt P28065) 0.066, PRPF4B (UniProt Q13523) -0.089, PNPLA2 (UniProt Q96AD5) 0.095, PARP1 (UniProt P09874) 0.012, PDIK1L (UniProt Q8N165) 0.029, PTPN23 (UniProt Q9H3S7) 0.027, PPP1R14A (UniProt Q96A00) 0.003, PIK3R1 (UniProt P27986) 0.022, PSMC4 (UniProt P43686) 0.06, PHAX (UniProt Q9H814) -0.01, POLR2K (UniProt P53803) 0.098, PLSCR1 (UniProt O15162) -0.024, PSMD9 (UniProt O00233) -0.059, PIK3CD (UniProt O00329) 0.14, PTGES3 (UniProt Q15185) -0.101, POLR2C (UniProt P19387) 0.163, PHKG2 (UniProt P15735) 0.053, QRICH1 (UniProt Q2TAL8) 0.016, PSMD3 (UniProt O43242) 0.094, PKN2 (UniProt Q16513) -0.057, PRKAB2 (UniProt O43741) -0.231, PLCL1 (UniProt Q15111) -0.263, PCBP1 (UniProt Q15365) -0.012, PRMT8 (UniProt Q9NR22) 0.024
